Results published in PubChem BioAssay.
Results filed as inconclusive are left out. Active and inactive are the calls of the source.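 How the source made its calls, unless noted: active means inhibition over a set limit, the all-compound mean plus 3 SD, in both replicate runs; inconclusive means over that limit in just one replicate run; inactive means at or under that limit in both runs.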

How the values were obtained:
[1] = reducers of endogenous Her2 protein level, primary screen, SKBR3 breast tumor cells, AlphaScreen, ATP viability (AID 461;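 active means Her2 level under about 52% in both replicate screens, with viability over 70% of control, limit read from the data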;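 on Her2 level: lower value means less Her2 protein in the cells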;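 on viability: percent of carrier control wells set as 100% viability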); details: 18-24 h, measured here: SKBR3 viability, ATP luminescence, at 10 µM
[2] = target: Receptor tyrosine-protein kinase erbB-2 (Homo sapiens) (UniProt P04626); test: as above; details: 18-24 h, at 10 µM, stronger effect = lower value
[3] = SK-BR-3 cell growth inhibitors, pilot screen, 24 h, human (AID 572;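 active means viability at or below 10% of carrier control in both of two separate runs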;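 further: compound exposure lasted between 18 and 24 h rather than exactly 24 h; 100% = carrier-treated control wells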); details: SK-BR-3 viability, CellTiter-Glo luminescence, at 10 µM, stronger effect = lower value
[4] = HUVEC growth inhibition – cell-based, human, primary screen (AID 575;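 active means viability at or below 30% in both replicate assays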;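 further: 100% = median of untreated cell wells with 0.1% DMSO on each plate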); details: HUVEC proliferation, CellTiter-Glo luminescence, 72 h; at 10 µM; stronger effect = lower value
[5] = growth inhibitors of H69AR lung tumor, primary screen, human, duplicate replicates (AID 580;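 active means viability at or under a set limit in both replicates, limit being median viability minus 3 SD, cut at about 48% in these data, passing the limit was not always enough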;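 further: 100% = mean luminescence of untreated wells and 0% = no signal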); details: H69AR lung tumor cells viability, ATP luminescence, 72 h; at 10 µM; stronger effect = lower value
[6] = reversal of MRP1-mediated doxorubicin resistance, pilot screen, H69AR cells, doxorubicin co-treatment (AID 601;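 active means viability loss from added drug above about 55%, and viability with drug at most 40%, in both replicates, limit read from the data, passing the limit was not always enough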); details: CellTiter-Glo, 72 h, at 10 µM; for differential viability (reversal): stronger effect = higher value
[7] = 384-well plate pilot, post-Golgi transport modulator project, inhibition of yeast transport mutant growth (AID 636; in the data active means inhibition above about 31%); details: absorbance 615 nm, about 18 h, stronger effect = higher value
[8] = growth suppression of yeast trafficking mutant, preliminary HTS, modulators of trafficking downstream of Golgi apparatus project, 1536-format plate, OD 615 nm (AID 637; in the data active means inhibition above about 30%); details: yeast transport mutant growth, absorbance 615 nm, 18 h; stronger effect = higher value
[9] = OD615 S. cerevisiae growth inhibition, permissive medium, pilot counter-assay, permissive growth control for S. cerevisiae lifespan shortening project (AID 705;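 active means growth inhibition above 25% in both replicates, a cutoff set 3 SD above the mean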); details: OD615, 24 h, at 10 µM, stronger effect = higher value
[10] = Restrictive medium S. cerevisiae growth inhibition, OD615, pilot screen of yeast lifespan reduction project, restrictive growth control (AID 706;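 active means growth inhibition above a set limit, 3 SD over mean compound inhibition, in both replicates, cut at about 43% in these data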;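 further: modified DeaD lifespan yeast strain shifted to restrictive glucose medium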); details: OD615, 48 h, at 10 µM, stronger effect = higher value
[11] = viability gain of MRP-1-high H69AR cells under doxorubicin, pilot screen, MRP-1 activator project, CellTiter-Glo, duplicate (AID 807;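 active means viability increase at or above a cutoff of the median across tested compounds plus 3 SD, cut at about 8.5% in these data, passing the limit was not always enough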;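 further: compound pretreatment 18-22 h then 72 h combined with doxorubicin; 0% = doxorubicin alone and 100% = vehicle without doxorubicin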); details: H69AR viability with doxorubicin, CellTiter-Glo luminescence; at 10 µM; stronger effect = higher value
[12] = growth suppression of beta-catenin knockout HCT116, pilot screen, human colon tumor cells (AID 823;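 active means cell viability at or below a set limit in both duplicate runs, the limit being the all-compound median minus 4 SD, cut at about 23% in these data, passing the limit was not always enough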;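 further: 0% = wells killed by 20 µM Hyamine and 100% = untreated DMSO cell wells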); details: CellTiter-Glo, 60 h, at 10 µM, stronger effect = lower value
[13] = growth suppression of PTEN-deleted HCT116, pilot screen, cell-based, HCT116 clonal line, CellTiter-Glo (AID 824;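 active means viability at or below 27.92% in each of two runs, the all-compound median minus 4 SD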;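 further: 0% = 20 µM Hyamine control and 100% = vehicle cell control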); details: 60 h, at 10 µM, stronger effect = lower value
[14] = inhibitors of the yeast RAM network, pilot screen, dse1pr::URA3 reporter, 5-FOA selection (AID 869);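 further: 0% = DMSO wells with no growth and 100% = 10 µM 1-NA-PP1 with full growth; RAM network block rescues cells from 5-FOA so hits raise OD615 growth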; details: S. cerevisiae dse1pr::URA3 5-FOA growth, OD615, 2 d; at 10 µM; stronger effect = higher value; strain carries analog-sensitive mutant Cbk1 kinase
[15] = RAM signaling pathway blockade in yeast – S. cerevisiae, Pdr1DBD-CYC8 efflux-inhibited sensitized strain, primary screen (AID 1298;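 active means RAM network inhibition above 8.4% in each of two replicates, 3 SD over the compound average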;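 further: 0% = DMSO untreated cells without growth and 100% = 10 µM 1-NA-PP1 full growth; higher means more yeast growth rescued from 5-FOA killing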); details: S. cerevisiae cbk1-as DSE1-URA3 strain, 5-FOA growth OD615, 2 d; at 50 µM; stronger effect = higher value
[16] = H69AR cells + 2 uM doxorubicin, measured here: viability with 2 uM doxorubicin, stronger effect = lower value
[17] = H69AR cells, compound alone cytotoxicity

Chain of Receptor tyrosine-protein kinase erbB-2 (Homo sapiens) (P04626 whole entry, looked up): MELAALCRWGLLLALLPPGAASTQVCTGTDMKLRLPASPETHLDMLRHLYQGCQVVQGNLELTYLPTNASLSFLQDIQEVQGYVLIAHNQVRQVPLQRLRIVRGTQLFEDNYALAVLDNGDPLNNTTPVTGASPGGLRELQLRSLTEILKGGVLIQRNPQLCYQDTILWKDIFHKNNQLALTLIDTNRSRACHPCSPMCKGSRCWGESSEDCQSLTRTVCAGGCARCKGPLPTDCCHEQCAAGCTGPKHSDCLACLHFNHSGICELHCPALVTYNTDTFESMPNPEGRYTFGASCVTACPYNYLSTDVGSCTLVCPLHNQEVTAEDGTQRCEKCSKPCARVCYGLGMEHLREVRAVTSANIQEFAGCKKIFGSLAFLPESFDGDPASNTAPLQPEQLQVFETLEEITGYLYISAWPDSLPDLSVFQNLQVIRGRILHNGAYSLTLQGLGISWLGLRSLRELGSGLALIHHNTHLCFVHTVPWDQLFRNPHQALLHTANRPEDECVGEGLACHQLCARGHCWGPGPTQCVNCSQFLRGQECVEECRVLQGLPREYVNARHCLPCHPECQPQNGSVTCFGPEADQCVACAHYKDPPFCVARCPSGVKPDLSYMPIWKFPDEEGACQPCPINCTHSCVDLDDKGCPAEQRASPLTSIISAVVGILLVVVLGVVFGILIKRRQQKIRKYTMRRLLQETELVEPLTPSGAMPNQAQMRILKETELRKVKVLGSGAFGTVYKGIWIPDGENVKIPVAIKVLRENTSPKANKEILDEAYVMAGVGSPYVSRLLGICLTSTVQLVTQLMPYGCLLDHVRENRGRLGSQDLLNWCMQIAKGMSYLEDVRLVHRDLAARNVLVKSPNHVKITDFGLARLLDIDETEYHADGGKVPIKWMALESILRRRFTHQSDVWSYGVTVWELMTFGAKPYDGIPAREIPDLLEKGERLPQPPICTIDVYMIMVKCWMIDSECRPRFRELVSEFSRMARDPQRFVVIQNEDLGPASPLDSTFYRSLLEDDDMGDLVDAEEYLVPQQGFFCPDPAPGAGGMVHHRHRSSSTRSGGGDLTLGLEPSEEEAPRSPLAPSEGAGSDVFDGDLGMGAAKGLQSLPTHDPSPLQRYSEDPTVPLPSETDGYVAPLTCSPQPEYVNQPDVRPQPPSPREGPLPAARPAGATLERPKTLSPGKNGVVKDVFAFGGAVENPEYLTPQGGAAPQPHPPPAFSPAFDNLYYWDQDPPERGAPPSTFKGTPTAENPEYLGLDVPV

Compound | viability [1] | Her2 level [2] | viability [3] | viability [4] | viability [5] | differential viability (reversal) ([6]; H69AR cells + 2 uM doxorubicin) | viability [6, 16] | viability [6, 17] | inhibition [7] | inhibition [8] | growth inhibition [9] | growth inhibition [10] | viability increase [11] | viability [12] | viability [13] | inhibition [14] | RAM network inhibition [15]
Cc1ccc(N=Cc2ccc(O)cc2O)cc1F | 112% | 80% (inactive) | 112% (inactive) | 69.3% (inactive) | 81.9% (inactive) | 8.83% (inactive) | 73.1% | 81.9% | -2.34% (inactive) | 6.39% (inactive) | -10.6% (inactive) | -25.5% (inactive) | -4.99% (inactive) | 76% (inactive) | 77.8% (inactive) | 0.995% (inactive) | 0.31% (inactive)
Cc1nc2ccccn2c1/C(O)=C1\C(=O)C(=O)N(CCCN(C)C)C1c1ccc(F)cc1 (stereo not drawn) | 89% | 91% (inactive) | 89% (inactive) | 94.4% (inactive) | 90.8% (inactive) | -13.7% (inactive) | 105% | 90.8% | 0.4% (inactive) | 3.11% (inactive) | -6.91% (inactive) | -14% (inactive) | -2.7% (inactive) | 104% (inactive) | 88.1% (inactive) | 0.255% (inactive) | -2.2% (inactive)
CC(=O)c1c(OC(=O)c2ccco2)c2ccccc2n1C | 91% | 102% (inactive) | 91% (inactive) | 74.6% (inactive) | 75.3% (inactive) | -8.43% (inactive) | 83.8% | 75.3% | -0.64% (inactive) | -8.83% (inactive) | -14.2% (inactive) | -7.23% (inactive) | -4.82% (inactive) | 75.1% (inactive) | 91.3% (inactive) | 0.15% (inactive) | 1.13% (inactive)
Cc1onc(-c2ccccc2Cl)c1C(=O)Nc1cnn(Cc2ccccc2)c1 | 88.5% | 98% (inactive) | 88.5% (inactive) | 73.6% (inactive) | 81.5% (inactive) | -5.4% (inactive) | 86.9% | 81.5% | -5.73% (inactive) | 0.33% (inactive) | -12.3% (inactive) | -9.34% (inactive) | 1.54% (inactive) | 83.2% (inactive) | 73% (inactive) | 1.07% (inactive) | 2.37% (inactive)
Cc1cc(C)cc(N(CC(=O)Nc2cccc(C)n2)S(=O)(=O)c2c(C)noc2C)c1 | 88.5% | 97% (inactive) | 88.5% (inactive) | 92.3% (inactive) | 85.6% (inactive) | 11.8% (inactive) | 73.8% | 85.6% | -0.64% (inactive) | -2% (inactive) | -12.3% (inactive) | -11.5% (inactive) | -4.06% (inactive) | 73.4% (inactive) | 71.9% (inactive) | 0.94% (inactive) | 5.69% (inactive)
CCOc1ccccc1N1Cc2cc(C)c(C)cc2C1 | 92.5% | 104% (inactive) | 92.5% (inactive) | 90.4% (inactive) | 88.1% (inactive) | -9.66% (inactive) | 97.7% | 88.1% | -6.27% (inactive) | -0.83% (inactive) | -16.8% (inactive) | -12.1% (inactive) | -2.58% (inactive) | 63.6% (inactive) | 59.3% (inactive) | 2.19% (inactive) | 2.05% (inactive)
CC(Sc1nc(-c2ccccc2)cc(C(F)(F)F)n1)C(=O)N1CCCC1 (stereo not drawn) | 84.5% | 94.5% (inactive) | 84.5% (inactive) | 89.7% (inactive) | 88.8% (inactive) | -8.49% (inactive) | 97.3% | 88.8% | -4.13% (inactive) | -3.61% (inactive) | -2% (inactive) | -21.7% (inactive) | -2.25% (inactive) | 89.2% (inactive) | 84% (inactive) | 0.895% (inactive) | 1% (inactive)
CSc1nc2ccccc2c(=O)n1N | 109% | 94.5% (inactive) | 109% (inactive) | 93.9% (inactive) | 97.5% (inactive) | 4.46% (inactive) | 93.1% | 97.5% | -3.78% (inactive) | -1.48% (inactive) | -16.4% (inactive) | 6.12% (inactive) | -1.1% (inactive) | 92.2% (inactive) | 103% (inactive) | 1.75% (inactive) | 4.29% (inactive)
CCN1CCN(Cc2nc3c(c(=O)n(C)c(=O)n3C)n2CC(=O)c2ccccc2)CC1 | 100% | 108% (inactive) | 100% (inactive) | 95.5% (inactive) | 98.5% (inactive) | 2.67% (inactive) | 95.8% | 98.5% | -4.13% (inactive) | -0.33% (inactive) | 5% (inactive) | -14% (inactive) | -1.56% (inactive) | 100% (inactive) | 105% (inactive) | 1.33% (inactive) | 3.98% (inactive)
COc1ccc(OC)c(S(=O)(=O)N2CCN(c3c(C)cccc3C)CC2)c1 | 100% | 86% (inactive) | 100% (inactive) | 79.5% (inactive) | 86.9% (inactive) | 3.56% (inactive) | 83.4% | 86.9% | -8.53% (inactive) | 2.33% (inactive) | 0.405% (inactive) | 6.42% (inactive) | -2.38% (inactive) | 68% (inactive) | 82.5% (inactive) | 1.79% (inactive) | 6.46% (inactive)
COC(=O)CN(c1ccc(OC)cc1)S(=O)(=O)c1ccc(OC)c(OC)c1 | 89.5% | 91% (inactive) | 89.5% (inactive) | 96.5% (inactive) | 88.1% (inactive) | 2.77% (inactive) | 85.3% | 88.1% | -0.78% (inactive) | -2.3% (inactive) | -13.7% (inactive) | -17% (inactive) | -1.06% (inactive) | 98.5% (inactive) | 99.5% (inactive) | 1.75% (inactive) | 4.96% (inactive)
O=C(Cn1cc2c(n1)CCCC2)NCCc1ccccc1 | 105% | 100% (inactive) | 105% (inactive) | 103% (inactive) | 88.4% (inactive) | -22.7% (inactive) | 111% | 88.4% | -1.6% (inactive) | -4.33% (inactive) | -2.47% (inactive) | -9.12% (inactive) | -0.17% (inactive) | 106% (inactive) | 95.3% (inactive) | 1.38% (inactive) | 1.42% (inactive)
CCCCn1c(SCC(=O)OCC)nc2c1c(=O)[nH]c(=O)n2C | 100% | 93% (inactive) | 100% (inactive) | 96.8% (inactive) | 97.3% (inactive) | 0.46% (inactive) | 96.8% | 97.3% | -2.53% (inactive) | 0.33% (inactive) | 0.935% (inactive) | 1.66% (inactive) | -2.5% (inactive) | 94.4% (inactive) | 91.6% (inactive) | 1.31% (inactive) | 0.35% (inactive)
CCN(CC)C(=O)COC(=O)c1ccc(O)cc1 | 90.5% | 102% (inactive) | 90.5% (inactive) | 103% (inactive) | 91.2% (inactive) | -5.45% (inactive) | 96.7% | 91.2% | 1.73% (inactive) | -5.97% (inactive) | -6.88% (inactive) | -17.4% (inactive) | 0.25% (inactive) | 95.6% (inactive) | 101% (inactive) | 1.32% (inactive) | -0.27% (inactive)
O=c1[nH]c(SCc2ccc(F)cc2)nc2c1cnn2-c1ccc(F)cc1 | 69% | 106% (inactive) | 69% (inactive) | 70.7% (inactive) | 79.1% (inactive) | 38.2% (inactive) | 40.8% | 79.1% | 1.87% (inactive) | 12.3% (inactive) | -5.11% (inactive) | -7.31% (inactive) | -6.32% (inactive) | 39.8% (inactive) | 51.5% (inactive) | 1.02% (inactive) | 4.01% (inactive)
CCn1c(SCC(=O)Nc2cc(C)ccc2C)nc2c(c1=O)SC(C)C2 (stereo not drawn) | 90.5% | 116% (inactive) | 90.5% (inactive) | 74% (inactive) | 83.1% (inactive) | 15.4% (inactive) | 67.8% | 83.1% | -1.73% (inactive) | -0.5% (inactive) | -9.3% (inactive) | -6.79% (inactive) | -4.15% (inactive) | 93.6% (inactive) | 91.5% (inactive) | 1.16% (inactive) | 4.64% (inactive)
CC(C)c1nccn1S(=O)(=O)c1cc(Cl)ccc1Cl | 104% | 112% (inactive) | 104% (inactive) | 92.2% (inactive) | 90.3% (inactive) | 3.94% (inactive) | 86.3% | 90.3% | -4.03% (inactive) | -3.83% (inactive) | -4.57% (inactive) | -1% (inactive) | 0% (inactive) | 103% (inactive) | 97.2% (inactive) | 1.64% (inactive) | 4.6% (inactive)
O=C(c1ccc(Br)o1)N(Cc1ccccc1)c1ccccn1 | 93.5% | 102% (inactive) | 93.5% (inactive) | 99.6% (inactive) | 92.9% (inactive) | 2.17% (inactive) | 90.7% | 92.9% | 1.49% (inactive) | -0.98% (inactive) | -3.17% (inactive) | -6.46% (inactive) | -6.28% (inactive) | 94.9% (inactive) | 84% (inactive) | 1.94% (inactive) | 12% (inactive)
Cc1nc2ccccc2c2oc(C(=O)NCCCN3CCCC3=O)cc12 | 91% | 97.5% (inactive) | 91% (inactive) | 84.3% (inactive) | 91.8% (inactive) | 13.9% (inactive) | 77.9% | 91.8% | -5.73% (inactive) | -2.62% (inactive) | -0.475% (inactive) | -1.4% (inactive) | -1.47% (inactive) | 94.5% (inactive) | 96.8% (inactive) | 1.9% (inactive) | 6.62% (inactive)
